Records with an inconclusive call do not appear. Active and inactive are the calls of the source. Rule for the calls, unless noted: active = hit-call score of the fitted dose curve at least 0.9, where 1 is the maximum; inconclusive = response in the unintended direction; inactive = score below 0.9.
Experiments:
[1] = ATG_TCF_b_cat_CIS: Attagene CIS-FACTORIAL HepG2 Assay for human T-Cell-Factor with beta-catenin (TCF/b-cat) (AID 2282965; active = hit-call score of the fitted dose curve at least 0.9, where 1 is the maximum; inactive = score below 0.9); conditions: HepG2 TCF/beta-catenin cis-reporter transcription, actives raise or lower the signal
In short: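 In this cis-format system, transfected HepG2 cells report endogenous transcription factor activity. Readout after 24 h exposure is reporter transcript abundance from RT-PCR and capillary electrophoresis, analysed for gain or loss of signal versus DMSO.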

[2] = ATG_TAL_CIS: Attagene CIS-FACTORIAL HepG2 Assay for human TAL Basal Promoter (AID 2282966; active = hit-call score of the fitted dose curve at least 0.9, where 1 is the maximum; inactive = score below 0.9;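 note: background control endpoint measuring basal TAL promoter reporter mRNA not a specific factor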); conditions: HepG2 Attagene cis-factorial TAL promoter reporter; actives raise or lower the signal
In short: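 Readout: reporter mRNA, fluorescence by CE. System: HepG2, transient multi-reporter transfection, endogenous TF activity. Exposure: 24 h. Analysis: bidirectional, DMSO-normalized; background control.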

[3] = ATG_TGFb_CIS: Attagene CIS-FACTORIAL HepG2 Assay for human Transforming Growth Factor (TGF) (AID 2282967; active = hit-call score of the fitted dose curve at least 0.9, where 1 is the maximum; inactive = score below 0.9); conditions: HepG2 Attagene CIS TGFb reporter, mRNA transcription; actives raise or lower the signal
In short: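 Endogenous TGFB1-linked transcription factor activity read as reporter mRNA via RT-PCR and capillary electrophoresis, 24 h after dosing transiently transfected HepG2 cells. Gain or loss of signal fitted relative to DMSO.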

[4] = ATG_VDRE_CIS: Attagene CIS-FACTORIAL HepG2 Assay for human Vitamin D Receptor Element (VDRE) (AID 2282968; active = hit-call score of the fitted dose curve at least 0.9, where 1 is the maximum; inactive = score below 0.9); conditions: HepG2 VDRE cis-reporter transcription, actives raise or lower the signal
In short: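 HepG2 cells transiently transfected with cis-element reporter units, dosed 24 h; reporter mRNA measured by RT-PCR, 6-FAM labeling, HpaI digestion and capillary electrophoresis. Activity fitted bidirectionally against DMSO baseline.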

[5] = biological target: Nuclear receptor subfamily 1 group I member 3 (Homo sapiens) (UniProt Q14994); test: ATG_CAR_TRANS: Attagene TRANS-FACTORIAL HepG2 Assay for human Constitutive Androstane Receptor (CAR) (AID 2282969); conditions: HepG2 Attagene TRANS-FACTORIAL CAR reporter;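 note: activators raise reporter mRNA above DMSO so AC50 marks induction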
Chain of Nuclear receptor subfamily 1 group I member 3 (Homo sapiens) (Q14994 whole entry, looked up, the tested form may be a part): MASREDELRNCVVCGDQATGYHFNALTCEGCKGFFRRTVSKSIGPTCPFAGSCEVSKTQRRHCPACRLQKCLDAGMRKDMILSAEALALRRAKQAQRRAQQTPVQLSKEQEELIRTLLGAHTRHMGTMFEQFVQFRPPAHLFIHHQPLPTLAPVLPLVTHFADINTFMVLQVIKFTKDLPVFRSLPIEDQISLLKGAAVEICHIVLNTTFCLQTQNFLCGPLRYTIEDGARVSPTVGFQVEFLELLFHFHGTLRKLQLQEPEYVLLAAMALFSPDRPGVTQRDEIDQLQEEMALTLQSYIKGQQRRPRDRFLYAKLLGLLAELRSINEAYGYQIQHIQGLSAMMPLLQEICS
In short: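 HepG2 cells transiently transfected with multiplexed GAL4-UAS reporter units expressing chimeric NR-Gal4 proteins; compound exposure 24 h. Reporter mRNA measured by RT-PCR, 6-FAM labelling, HpaI digestion and capillary electrophoresis; gain-of-signal fitted against DMSO baseline.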

[6] = biological target: Estrogen receptor (Homo sapiens) (UniProt P03372); test: ATG_ERa_TRANS: Attagene TRANS-FACTORIAL HepG2 Assay for human Estrogen Receptor alpha (ERa) (AID 2282970); conditions: HepG2 Attagene TRANS ERa GAL4 reporter, mRNA
Chain of Estrogen receptor (Homo sapiens) (P03372 whole entry, looked up, the tested form may be a part): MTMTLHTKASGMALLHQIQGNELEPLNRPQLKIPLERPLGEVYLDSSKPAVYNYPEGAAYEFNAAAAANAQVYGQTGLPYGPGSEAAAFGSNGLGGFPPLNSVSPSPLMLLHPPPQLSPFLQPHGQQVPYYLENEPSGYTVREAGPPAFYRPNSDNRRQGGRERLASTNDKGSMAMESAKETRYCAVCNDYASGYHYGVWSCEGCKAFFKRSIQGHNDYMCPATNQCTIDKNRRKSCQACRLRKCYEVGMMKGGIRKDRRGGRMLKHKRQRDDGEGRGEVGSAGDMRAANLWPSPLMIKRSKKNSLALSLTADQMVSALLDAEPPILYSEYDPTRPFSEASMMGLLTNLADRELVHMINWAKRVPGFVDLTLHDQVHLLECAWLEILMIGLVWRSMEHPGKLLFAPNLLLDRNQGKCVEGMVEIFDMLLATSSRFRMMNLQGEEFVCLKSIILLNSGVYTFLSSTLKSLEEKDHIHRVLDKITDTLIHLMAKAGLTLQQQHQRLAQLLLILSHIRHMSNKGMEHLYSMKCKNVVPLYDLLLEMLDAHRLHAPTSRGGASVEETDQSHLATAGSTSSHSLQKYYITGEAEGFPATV
In short: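 Transactivation via ERa-Gal4 chimera in HepG2; 24 hour incubation; reporter mRNA detected by fluorescence RT-PCR and capillary electrophoresis.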

[7] = biological target: X-box-binding protein 1 (Homo sapiens) (UniProt P17861); test: ATG_Xbp1_CIS: Attagene CIS-FACTORIAL HepG2 Assay for human X-box Binding Protein 1 (XBP1) (AID 2282972; active = hit-call score of the fitted dose curve at least 0.9, where 1 is the maximum; inactive = score below 0.9); conditions: HepG2 XBP1 cis-element reporter, Attagene multiplex; actives raise or lower the signal
Chain of X-box-binding protein 1 (Homo sapiens) (P17861 whole entry, looked up): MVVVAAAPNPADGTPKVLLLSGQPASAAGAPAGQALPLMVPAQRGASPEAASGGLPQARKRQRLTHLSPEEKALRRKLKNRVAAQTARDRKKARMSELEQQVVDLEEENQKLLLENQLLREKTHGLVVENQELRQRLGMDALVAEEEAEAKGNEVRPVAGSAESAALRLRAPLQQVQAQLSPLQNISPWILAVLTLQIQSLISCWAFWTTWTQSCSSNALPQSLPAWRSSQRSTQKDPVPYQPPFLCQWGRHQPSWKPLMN
In short: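 HepG2 cells transiently transfected with multiple cis-element reporter units report endogenous TF activity; 24 h exposure, then reporter mRNA measured by RT-PCR, 6-FAM labelling, HpaI digestion and capillary electrophoresis. Bidirectional fitting versus DMSO.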

[8] = ATG_M_19_TRANS: Attagene TRANS-FACTORIAL HepG2 Assay for M19 Transcription Factor (Internal Marker) (AID 2282974); conditions: HepG2 Attagene TRANS-FACTORIAL M19 internal marker reporter
In short: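 Transfected HepG2 (GAL4-UAS MRTUs), 24 h compound, TriZol RNA, DNase-treated RT, reporter PCR, FAM label, HpaI digest, CE fluorescence; gain vs DMSO.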

[9] = ATG_Hpa5_TRANS: Attagene TRANS-FACTORIAL HepG2 Assay for human GAL4-Hpa5 Hepatocyte Transcription Factor Basal Promoter (AID 2282975); conditions: HepG2 Attagene GAL4-Hpa5 transcription reporter;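 note: hits are increases in reporter mRNA over DMSO baseline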
In short: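 Basal-promoter GAL4 background control within the HepG2 trans-factorial panel of transiently transfected reporter units. Reporter mRNA is measured 24 h after dosing by RT-PCR and capillary electrophoresis, fitted for gain of signal versus DMSO.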

[10] = biological target: Glucocorticoid receptor (Homo sapiens) (UniProt P04150); test: ATG_GR_TRANS: Attagene TRANS-FACTORIAL HepG2 Assay for human Glucocorticoid Receptor (GR) (AID 2282978); conditions: HepG2 Attagene TRANS GR reporter, mRNA transcription;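 note: activators score as hits since higher reporter transcript over DMSO is fitted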
Chain of Glucocorticoid receptor (Homo sapiens) (P04150 whole entry, looked up): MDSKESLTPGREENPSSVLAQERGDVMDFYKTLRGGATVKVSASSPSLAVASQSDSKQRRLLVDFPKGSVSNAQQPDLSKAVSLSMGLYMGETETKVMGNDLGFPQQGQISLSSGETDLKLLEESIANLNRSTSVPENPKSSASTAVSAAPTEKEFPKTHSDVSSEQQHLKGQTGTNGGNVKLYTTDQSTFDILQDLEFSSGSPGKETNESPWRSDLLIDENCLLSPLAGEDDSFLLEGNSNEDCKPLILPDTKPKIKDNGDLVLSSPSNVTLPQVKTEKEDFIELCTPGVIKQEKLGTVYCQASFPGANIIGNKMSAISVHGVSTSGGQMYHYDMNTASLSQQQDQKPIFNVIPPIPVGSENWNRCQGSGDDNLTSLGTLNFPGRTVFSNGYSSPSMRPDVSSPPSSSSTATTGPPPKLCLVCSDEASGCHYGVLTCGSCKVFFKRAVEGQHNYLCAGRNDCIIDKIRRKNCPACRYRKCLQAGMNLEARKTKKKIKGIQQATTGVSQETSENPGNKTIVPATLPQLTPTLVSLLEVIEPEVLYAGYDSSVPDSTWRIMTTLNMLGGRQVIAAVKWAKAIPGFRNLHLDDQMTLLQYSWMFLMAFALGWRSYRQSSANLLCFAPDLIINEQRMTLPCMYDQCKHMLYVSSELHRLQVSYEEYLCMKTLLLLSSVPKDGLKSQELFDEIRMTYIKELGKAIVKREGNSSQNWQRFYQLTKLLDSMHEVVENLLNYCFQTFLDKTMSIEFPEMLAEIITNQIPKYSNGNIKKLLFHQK
In short: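 After 24 h incubation with test chemical, transfected HepG2 cells were lysed for RNA; reporter cDNA was amplified, FAM-labelled, HpaI-digested and sized on a capillary analyser. Signal gain relative to DMSO was scored.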

[11] = biological target: Oxysterols receptor LXR-alpha (Homo sapiens) (UniProt Q13133); test: ATG_LXRa_TRANS: Attagene TRANS-FACTORIAL HepG2 Assay for human Liver X Receptor alpha (LXRa) (AID 2282980); conditions: HepG2 Attagene TRANS reporter, LXRa transactivation
Chain of Oxysterols receptor LXR-alpha (Homo sapiens) (Q13133 whole entry, looked up): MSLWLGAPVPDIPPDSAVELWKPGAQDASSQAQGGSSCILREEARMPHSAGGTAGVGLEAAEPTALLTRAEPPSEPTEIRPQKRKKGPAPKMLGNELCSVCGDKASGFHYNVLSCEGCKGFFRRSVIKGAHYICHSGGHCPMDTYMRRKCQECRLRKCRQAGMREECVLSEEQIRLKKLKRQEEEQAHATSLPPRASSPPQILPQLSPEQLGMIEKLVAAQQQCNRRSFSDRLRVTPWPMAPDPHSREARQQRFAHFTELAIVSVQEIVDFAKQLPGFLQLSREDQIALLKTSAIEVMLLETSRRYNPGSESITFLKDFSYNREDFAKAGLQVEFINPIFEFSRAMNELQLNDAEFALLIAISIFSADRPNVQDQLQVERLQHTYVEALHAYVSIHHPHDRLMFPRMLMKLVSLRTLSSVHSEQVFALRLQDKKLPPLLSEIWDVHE
In short: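 Transient HepG2 transfectants, 24 h dosing, RT-PCR/CE mRNA reporter quantitation; gain-of-signal vs DMSO.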

[12] = biological target: Oxysterols receptor LXR-beta (Homo sapiens) (UniProt P55055); test: ATG_LXRb_TRANS: Attagene TRANS-FACTORIAL HepG2 Assay for human Liver X Receptor beta (LXRb) (AID 2282981); conditions: HepG2 Attagene TRANS GAL4-LXRb reporter, mRNA
Chain of Oxysterols receptor LXR-beta (Homo sapiens) (P55055 whole entry, looked up, the tested form may be a part): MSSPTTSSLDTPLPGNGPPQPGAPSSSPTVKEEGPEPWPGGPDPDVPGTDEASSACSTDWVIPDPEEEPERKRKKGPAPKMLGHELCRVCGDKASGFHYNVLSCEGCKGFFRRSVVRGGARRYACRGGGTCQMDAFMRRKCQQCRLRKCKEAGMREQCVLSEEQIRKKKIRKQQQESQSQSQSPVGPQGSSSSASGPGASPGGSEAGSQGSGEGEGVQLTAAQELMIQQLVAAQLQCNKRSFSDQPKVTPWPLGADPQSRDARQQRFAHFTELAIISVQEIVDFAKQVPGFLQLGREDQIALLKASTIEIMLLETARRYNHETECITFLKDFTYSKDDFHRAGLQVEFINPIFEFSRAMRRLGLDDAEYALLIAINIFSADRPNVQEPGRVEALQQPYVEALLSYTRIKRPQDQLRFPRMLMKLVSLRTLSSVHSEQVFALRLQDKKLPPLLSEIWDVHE
In short: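 HepG2 cells transiently transfected with multiple reporter transcription units carrying chimeric NR-Gal4 proteins acting on GAL4-UAS reporters; compound exposure 24 h. Reporter mRNA quantified by RT-PCR, 6-FAM labelling, HpaI digestion and capillary electrophoresis; gain of signal versus DMSO.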

[13] = biological target: Hepatocyte nuclear factor 4-alpha (Homo sapiens) (UniProt P41235); test: ATG_HNF4a_TRANS: Attagene TRANS-FACTORIAL HepG2 Assay for human Hepatocyte Nuclear Factor 4 alpha (HNF4a) (AID 2282982); conditions: HepG2 HNF4a transactivation reporter, mRNA readout
Chain of Hepatocyte nuclear factor 4-alpha (Homo sapiens) (P41235 whole entry, looked up, the tested form may be a part): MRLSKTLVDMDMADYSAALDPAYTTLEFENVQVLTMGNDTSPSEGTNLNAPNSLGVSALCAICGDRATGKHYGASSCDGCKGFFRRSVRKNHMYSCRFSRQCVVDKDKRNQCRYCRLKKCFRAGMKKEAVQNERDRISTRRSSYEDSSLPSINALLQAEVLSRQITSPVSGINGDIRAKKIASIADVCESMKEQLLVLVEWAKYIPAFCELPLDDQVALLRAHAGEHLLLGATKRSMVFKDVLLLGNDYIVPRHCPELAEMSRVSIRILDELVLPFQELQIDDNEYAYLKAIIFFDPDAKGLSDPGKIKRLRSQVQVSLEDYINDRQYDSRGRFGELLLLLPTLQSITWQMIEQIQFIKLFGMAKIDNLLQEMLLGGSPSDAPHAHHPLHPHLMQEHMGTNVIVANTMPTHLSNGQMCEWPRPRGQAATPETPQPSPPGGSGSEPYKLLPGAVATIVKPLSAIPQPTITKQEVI
In short: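 HepG2 cells transiently transfected with multiplexed GAL4-UAS reporter units responsive to chimeric NR-GAL4 proteins; compound exposure 24 h. Reporter mRNA quantified by RT-PCR, 6-FAM labelling, HpaI digestion and capillary electrophoresis; gain of signal versus DMSO baseline.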

[14] = ATG_M_32_TRANS: Attagene TRANS-FACTORIAL HepG2 Assay for M32 Transcription Factor (Internal Marker) (AID 2282984); conditions: HepG2 Attagene TRANS M32 internal marker reporter
In short: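 HepG2 cells transiently transfected with multiple GAL4-UAS reporter transcription units, dosed for 24 hours; reporter mRNA quantified by RT-PCR, 6-FAM primer extension, HpaI digestion and capillary electrophoresis. Gain-of-signal fitted versus DMSO baseline; internal background-control marker.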

[15] = biological target: Nuclear receptor subfamily 4 group A member 2 (Homo sapiens) (UniProt P43354); test: ATG_NURR1_TRANS: Attagene TRANS-FACTORIAL HepG2 Assay for human Nuclear Receptor Related Protein 1 (NURR1) (AID 2282985); conditions: HepG2 Attagene TRANS reporter, mRNA readout
Chain of Nuclear receptor subfamily 4 group A member 2 (Homo sapiens) (P43354 whole entry, looked up, the tested form may be a part): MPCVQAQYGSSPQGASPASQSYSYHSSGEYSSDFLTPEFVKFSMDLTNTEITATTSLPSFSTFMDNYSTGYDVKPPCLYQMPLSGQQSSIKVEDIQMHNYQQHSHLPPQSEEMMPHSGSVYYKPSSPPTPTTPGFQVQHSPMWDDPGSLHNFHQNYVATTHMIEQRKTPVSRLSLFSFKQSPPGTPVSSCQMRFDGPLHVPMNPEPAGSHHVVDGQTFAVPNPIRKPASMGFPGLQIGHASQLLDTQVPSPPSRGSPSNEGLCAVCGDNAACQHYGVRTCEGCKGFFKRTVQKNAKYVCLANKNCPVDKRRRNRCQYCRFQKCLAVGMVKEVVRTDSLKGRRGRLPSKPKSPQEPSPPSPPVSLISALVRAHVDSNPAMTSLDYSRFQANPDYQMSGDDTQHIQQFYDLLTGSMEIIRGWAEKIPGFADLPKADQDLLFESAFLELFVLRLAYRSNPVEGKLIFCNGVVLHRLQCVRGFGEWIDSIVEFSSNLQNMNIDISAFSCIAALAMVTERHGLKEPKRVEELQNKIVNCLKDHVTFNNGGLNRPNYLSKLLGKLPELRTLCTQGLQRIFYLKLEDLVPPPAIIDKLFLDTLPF
In short: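 HepG2 cells transiently transfected with GAL4-UAS reporter units and chimeric NR-Gal4 constructs; chemical exposure 24 h. Reporter mRNA quantified by RT-PCR, fluorescent labelling and capillary electrophoresis; gain of signal fitted relative to DMSO baseline.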

[16] = biological target: Transcriptional activator Myb (Homo sapiens) (UniProt P10242); test: ATG_Myb_CIS: Attagene CIS-FACTORIAL HepG2 Assay for human Myeloblastosis (Myb) Proto-Oncogene Transcription Factor (AID 2282986; active = hit-call score of the fitted dose curve at least 0.9, where 1 is the maximum; inactive = score below 0.9); conditions: HepG2 Attagene CIS-FACTORIAL Myb reporter transcription; actives raise or lower the signal
Chain of Transcriptional activator Myb (Homo sapiens) (P10242 whole entry, looked up): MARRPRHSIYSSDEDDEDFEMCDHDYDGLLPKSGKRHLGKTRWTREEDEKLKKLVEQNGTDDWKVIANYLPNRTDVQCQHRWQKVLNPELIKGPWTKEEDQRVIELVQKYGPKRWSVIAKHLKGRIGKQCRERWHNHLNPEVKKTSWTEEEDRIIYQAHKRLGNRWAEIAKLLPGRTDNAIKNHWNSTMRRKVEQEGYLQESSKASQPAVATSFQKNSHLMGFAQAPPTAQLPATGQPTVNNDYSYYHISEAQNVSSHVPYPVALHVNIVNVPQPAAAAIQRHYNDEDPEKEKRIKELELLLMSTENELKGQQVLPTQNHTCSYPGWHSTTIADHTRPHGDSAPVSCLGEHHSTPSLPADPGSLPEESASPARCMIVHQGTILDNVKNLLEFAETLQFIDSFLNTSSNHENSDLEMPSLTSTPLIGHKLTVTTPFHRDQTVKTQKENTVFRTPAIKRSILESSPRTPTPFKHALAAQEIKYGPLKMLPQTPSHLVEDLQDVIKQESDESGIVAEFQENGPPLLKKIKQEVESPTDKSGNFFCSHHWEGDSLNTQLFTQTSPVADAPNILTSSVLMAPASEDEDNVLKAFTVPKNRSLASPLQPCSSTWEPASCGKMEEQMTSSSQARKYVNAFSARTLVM
In short: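 After 24 h of compound dosing, total RNA from transfected HepG2 cells is reverse-transcribed and the reporter sequences amplified, labeled and separated by capillary electrophoresis. Values come from bidirectional fitting against DMSO.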

[17] = ATG_GAL4_TRANS: Attagene TRANS-FACTORIAL HepG2 Assay for GAL4 (Internal Marker) (AID 2282976); conditions: HepG2 Attagene TRANS GAL4 internal marker reporter
In short: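 Fluorescence from capillary electrophoresis of labelled RT-PCR products quantifies reporter mRNA induction after 24 h dosing of HepG2 cells carrying transfected GAL4-UAS reporter transcription units. Vehicle DMSO serves as baseline.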

[18] = ATG_M_06_TRANS: Attagene TRANS-FACTORIAL HepG2 Assay for M06 Transcription Factor (Internal Marker) (AID 2282983); conditions: HepG2 Attagene TRANS M06 internal marker reporter;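 note: reporter transcript level by RT-PCR then capillary electrophoresis fluorescence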
In short: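 Measured by capillary electrophoresis of fluorescently labelled RT-PCR products, this endpoint reflects reporter mRNA in HepG2 cells harbouring exogenous NR-GAL4 reporter constructs after 24 h exposure, with DMSO as baseline.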

Measured: AC50

O=[N+]([O-])c1c(Cl)c(Cl)c(Cl)c(Cl)c1Cl
active: [1] 29 µM | [4] 50 µM | [6] 50 µM
not listed: [17] | [18]
inactive: all other assays above

CCCN(CCC)c1c([N+](=O)[O-])cc(C(F)(F)F)cc1[N+](=O)[O-]
active: [4] 13.4 µM | [6] 35.9 µM
not listed: [10] | [11] | [13]
inactive: all other assays above

Clc1ccccc1-c1nnc(-c2ccccc2Cl)nn1
not listed: [9] | [10] | [11] | [17] | [18]
inactive: all other assays above

Reference: PubChem BioAssay (EPA / NIEHS)
